Experimental data as given in PMC10726135, “HNF4α isoforms regulate the circadian balance between carbohydrate and lipid metabolism in the liver”.
In all, about 18,000 sequences were measured (“log2 normalized intensity”: median about 0.36, highest 2% from about 7.3 on). Shown is part of a subset that was picked to be rich in the highest values.

These sequences were tested against T1, HNF4alpha8 (COS-7 nuclear extract) (Homo sapiens, UniProt P41235-5 1-452) (assay: protein-binding microarray; COS-7 nuclear extract on double-stranded Agilent 4x180k PBM; binding buffer, salt, pH and temperature not given in the material; high values mean tight binding). Conditions: chain copies: 2; label: 3' end of strand 1 on the slide; dsDNA, one strand shown.
T1 sequence: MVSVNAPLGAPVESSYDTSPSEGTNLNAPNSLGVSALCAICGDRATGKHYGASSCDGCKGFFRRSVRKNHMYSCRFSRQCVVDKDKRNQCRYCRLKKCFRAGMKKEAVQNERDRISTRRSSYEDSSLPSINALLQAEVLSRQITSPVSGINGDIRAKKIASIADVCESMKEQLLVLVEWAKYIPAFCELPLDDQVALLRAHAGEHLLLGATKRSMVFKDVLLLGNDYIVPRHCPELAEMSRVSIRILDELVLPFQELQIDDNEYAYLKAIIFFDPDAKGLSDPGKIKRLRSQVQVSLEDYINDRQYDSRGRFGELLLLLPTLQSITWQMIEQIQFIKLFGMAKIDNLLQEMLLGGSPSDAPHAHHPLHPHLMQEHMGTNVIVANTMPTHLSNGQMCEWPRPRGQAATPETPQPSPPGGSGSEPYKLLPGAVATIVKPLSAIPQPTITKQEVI
Method in brief: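 The binding signal is Agilent software's gProcessedSignal after background correction and normalization. Arrays were a custom Agilent SurePrint G3 4x180k design of double-stranded ~60-nt oligonucleotides with ~44,000 test sequences in quadruplicate, probed with nuclear extracts of COS-7 cells transiently expressing a human HNF4α isoform. Scans were made at 2-µm resolution on an Agilent G2565CA scanner.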

Row | Sequence | binding signal [log2 normalized intensity]
1 | GGTCTCCTTGCCCCACCCCCCACCCCAGAAGCCTAGGGAGATTAGAGTATCGGTCGA | 6.87
2 | GTGACTCTAGGAACCTTTCTCCATACCTCTGCCTAGGGAGATTAGAGTATCGGTCGA | -0.874
3 | CCACTCTTTTTTAGACTTTGACCTCCATATGCCTAGGGAGATTAGAGTATCGGTCGA | 8.93
4 | CTCAACCTCCCCCTGGGGACAGGTGTTAATGCCTAGGGAGATTAGAGTATCGGTCGA | 2.27
5 | TTAGCCCAGTGAGACCCATTTTGGACTTTGGCCTAGGGAGATTAGAGTATCGGTCGA | 7.42
6 | GGTCCTAAGACTAACCTTTGACCATCCACGGCCTAGGGAGATTAGAGTATCGGTCGA | 6.44
7 | ATCGCCCTTTGAGGAGGCCTTTCCTGACCCGCCTAGGGAGATTAGAGTATCGGTCGA | 3.43
8 | CAAAACTTTAGGACTTTGAACCTTGGGTCTGCCTAGGGAGATTAGAGTATCGGTCGA | 7.83
9 | ATCTGACCTTTGGTTAACTTCTTAACTTGGGCCTAGGGAGATTAGAGTATCGGTCGA | 3.5
10 | GTCTAGCGCAAATGATCAAAGGTTGGTTTTGCCTAGGGAGATTAGAGTATCGGTCGA | 4.43
11 | TTTCAACATTTAACTTAACCACTCAATCAGGCCTAGGGAGATTAGAGTATCGGTCGA | -0.86
12 | GCCAGCCAGGGCCACCCATCAGTGGACTTTGCCTAGGGAGATTAGAGTATCGGTCGA | 7.34
13 | CACATTCCTAGACCTTTGACCTTTATACCTGCCTAGGGAGATTAGAGTATCGGTCGA | 8.55
14 | CTTATAAATCTTCAACTGGAGGATAAAGTTGCCTAGGGAGATTAGAGTATCGGTCGA | 1.09
15 | CTGACCTCTTTTGGATTTTTCCATATCTGTGCCTAGGGAGATTAGAGTATCGGTCGA | 1.57
16 | GACCTTGTTTTCAATGACTACCTGTTACCCGCCTAGGGAGATTAGAGTATCGGTCGA | 1.81
17 | TTATCTCAGATGAGACTTTGGACTTTTGAAGCCTAGGGAGATTAGAGTATCGGTCGA | 8.04
18 | GGCGAGTGTGCAATTAGAGCAAAGGTTACTGCCTAGGGAGATTAGAGTATCGGTCGA | 3.57
19 | AGCACCTGAAGAATTTGGACTTTGCACTAAGCCTAGGGAGATTAGAGTATCGGTCGA | 9.19
20 | TGTTTGCCTCTCAGCTCATTCAAAGTCCAAGCCTAGGGAGATTAGAGTATCGGTCGA | 4.2
21 | TACTTTGGACTGGGGACCTGGTCTGAGATAGCCTAGGGAGATTAGAGTATCGGTCGA | 1.25
22 | TAACTCCTTTGTGTGAATCGACCTTTAGCAGCCTAGGGAGATTAGAGTATCGGTCGA | 6.42

Row | Sequence | binding signal [log2 normalized intensity]
23 | TTAGAGAAAGGGTCAAAGGTTAAGCCATTGGCCTAGGGAGATTAGAGTATCGGTCGA | 6.33
24 | GCAGAAGGTGTTTCAGATGGACCAAAGGTCGCCTAGGGAGATTAGAGTATCGGTCGA | 6.13
25 | AGGAATTCTGATCTTTGACCTCTCCAGGGTGCCTAGGGAGATTAGAGTATCGGTCGA | 7.01
26 | TGGACTTTGCACTAAAAGCCATGAGAAGGTGCCTAGGGAGATTAGAGTATCGGTCGA | 5.41
27 | CCTTGGGTCTGTAATCTCACAACTCAGAAGGCCTAGGGAGATTAGAGTATCGGTCGA | -0.129
28 | TTCATCCCCACCCCCACTGCCTGACCCCAAGCCTAGGGAGATTAGAGTATCGGTCGA | 7.49
29 | AAATCATGGATCTGTGCTCAGATCCTGCTCGCCTAGGGAGATTAGAGTATCGGTCGA | -0.984
30 | CCACACAGCACGTAATAGTTCATGAAATGGGCCTAGGGAGATTAGAGTATCGGTCGA | 0.614
31 | TTAGCTTCCTCCCTTGGAATGTGACCTTAGGCCTAGGGAGATTAGAGTATCGGTCGA | 5.27
32 | TCCTCAGGGAATTTCTAGGTTTGATCTTTGGCCTAGGGAGATTAGAGTATCGGTCGA | 3.49
33 | AATACGACCTTTGGACAGGGTGACGTCATTGCCTAGGGAGATTAGAGTATCGGTCGA | 6.84
34 | GGCATTCTGACCTTTGTCTCCAGGCAAACTGCCTAGGGAGATTAGAGTATCGGTCGA | 5.6
35 | AGCTGACCCCAAAACCCCCAAAGGTGAGTAGCCTAGGGAGATTAGAGTATCGGTCGA | 4.29
36 | CAGGGTGGGGTCTCGCTGCTTCGGCCTTTGGCCTAGGGAGATTAGAGTATCGGTCGA | 1.11
37 | CTTCTTTGCTTAAGCATAGCAAAAGTGACCGCCTAGGGAGATTAGAGTATCGGTCGA | 3.13
38 | TAAACCTGTTTGGTATCTACTCGGCAAAACGCCTAGGGAGATTAGAGTATCGGTCGA | 1.28
39 | GAGGCTCAGACCTGACCTTTGGATTCCCAGGCCTAGGGAGATTAGAGTATCGGTCGA | 7.11
40 | GAACAGTCCTACAAATGATCAAAGGTTGGTGCCTAGGGAGATTAGAGTATCGGTCGA | 3.74
41 | CCCTCGGGCCGGGAAACGCCCTCGGCGCGCGCCTAGGGAGATTAGAGTATCGGTCGA | 1.34
42 | CCCCCTATCCCAAGACATCAATTAACTTGTGCCTAGGGAGATTAGAGTATCGGTCGA | 3.09
43 | GGGCGAGAGAGTTCTATGGGATGACCTTTGGCCTAGGGAGATTAGAGTATCGGTCGA | 6.82
44 | GAAACATCCACATGTGGGTCCAAAGAACATGCCTAGGGAGATTAGAGTATCGGTCGA | 3.82
